Read-out in assay [1]: Monocyte Chemoattractant Protein-1 (MCP1), CCL2 (gene 6347)
The assay can be described thus: BSK_SAg_MCP1: BioMAP Diversity Plus: SAg Assay for Monocyte Chemoattractant Protein-1 (MCP1) Biomarker Activity (AID 2283090). Particulars: primary human HUVEC with PBMC; actives raise or lower the signal. A digest of the protocol: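 MCP-1 levels in the endothelial–PBMC SAg co-culture were quantified by ELISA at 24 h post-dosing; both increases and decreases versus DMSO scored. Cytotoxicity monitored by SRB total protein in parallel cultures.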

Read-out in assay [2]: E-selectin (Homo sapiens) (UniProt P16581)
As to the kind of experiment: BSK_SAg_Eselectin: BioMAP Diversity Plus: SAg Assay for Eselectin Biomarker Activity (AID 2283091). As to conditions: primary human HUVEC with PBMC; actives raise or lower the signal. A digest of the protocol: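 Primary human endothelial cells and peripheral blood mononuclear cells were co-cultured and exposed to chemical for 24 hours. E-selectin levels were then quantified by ELISA, with bidirectional curve fitting normalised to DMSO controls.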

Read-out in assay [3]: Monokine induced gamma interferon (MIG), CXCL9 (gene 4283)
The assay can be described thus: BSK_SAg_MIG: BioMAP Diversity Plus: SAg Assay for Monokine induced gamma interferon (MIG) Biomarker Activity (AID 2283092). As to conditions: primary human HUVEC with PBMC; actives raise or lower the signal. A digest of the protocol: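 ELISA readout of MIG/CXCL9; primary human umbilical vein endothelial cells co-cultured with peripheral blood mononuclear cells; 24 h post-dose; gain/loss fit vs DMSO baseline.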

Assay [4] in a line: BSK_SAg_PBMCCytotoxicity: PBMC Cytotoxicity Assessment in the BioMAP Diversity Plus: SAg Assay (AID 2283093).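 Also: PBMC viability measured as Alamar Blue reduction fluorescence at 546/580 nm; fitted both ways against DMSO so a hit may be loss or gain of signal.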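 As to AC50: PBMC superantigen activated with SEB plus TSST-1 one hour after compound addition.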 As to conditions: primary human HUVEC with PBMC. A digest of the protocol:
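HUVEC/PBMC co-culture; PBMC exposed to chemical 1 h before SEB and TSST-1 activation (20 ng/mL each), incubated 90 h, then Alamar Blue 6 h, fluorescence 546/580 nm. Bidirectional fit versus DMSO baseline.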

Read-out in assay [5]: Interleukin-8 (IL8), CXCL8 (gene 3576)
The assay can be described thus: BSK_SAg_IL8: BioMAP Diversity Plus: SAg Assay for Interleukin-8 (IL8) Biomarker Activity (AID 2283094). Particulars: primary human HUVEC with PBMC; actives raise or lower the signal. Put shortly:
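Human umbilical vein endothelial cells co-cultured with PBMC, stimulated with superantigen; IL-8 measured by ELISA 24 h after chemical dosing. Bidirectional fitting versus DMSO; SRB staining in parallel cultures tracks cytotoxicity.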

Assay [6] in a line: BSK_SAg_Proliferation: Cell Proliferation Assessment in the BioMAP Diversity Plus: SAg Assay (AID 2283095). As to conditions: primary human HUVEC with PBMC. A digest of the protocol: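 Human umbilical vein endothelial cells co-cultured with PBMC; sulforhodamine B total-protein staining (0.1% SRB after 10% TCA fixation, absorbance 560 nm) at 96 h in sub-confluent culture. Fitted bidirectionally against DMSO.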

A short description of assay [7]: BSK_SAg_SRB: Viability Assessment in the BioMAP Diversity Plus: SAg Assay (AID 2283096).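 Also: cells read one day after compound addition; hits may be either gain or loss of signal compared with DMSO.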 As to conditions: primary human HUVEC with PBMC. A digest of the protocol: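 Human umbilical vein endothelial cells co-cultured with PBMC, read 24 h after compound dosing. Total protein measured by sulforhodamine B staining (0.1% SRB after 10% TCA fixation, absorbance 560 nm); bidirectional fit versus DMSO baseline.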

The target of assay [8] is human CYP19A1, CYP19A1 (gene 1588) (UniProt P11511). The assay can be described thus: NVS_ADME_hCYP19A1: NovaScreen (NVS) CYP450-related Enzyme Activity (ADME) Assay for human CYP19A1 (AID 2283098; active = hit-call score of the fitted dose curve at least 0.9, where 1 is the maximum). A digest of the protocol:
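Recombinant enzyme in a cell-free format, read 0.5 h after dosing by fluorescence from a fluorogenic substrate. Loss of signal was fitted against acetonitrile as baseline. Primary screen in duplicate at 10 uM, actives then tested in concentration series.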

Assay [9] deals with Cytochrome P450 2C18 (Homo sapiens) (UniProt P33260). As to the kind of experiment: NVS_ADME_hCYP2C18: NovaScreen (NVS) CYP450-related Enzyme Activity (ADME) Assay for human CYP2C18 (AID 2283103). Put shortly: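 Cell-free recombinant human CYP2C18 with fluorogenic substrate; fluorescence intensity read 0.5 h after dosing. Single-point screen at 10 uM in duplicate, then concentration-response up to 20 uM; loss of signal fitted against acetonitrile baseline.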

Assay [10] has as its target Cytochrome P450 2C19 (Homo sapiens) (UniProt P33261). As to the kind of experiment: NVS_ADME_hCYP2C19: NovaScreen (NVS) CYP450-related Enzyme Activity (ADME) Assay for human CYP2C19 (AID 2283113; active = hit-call score of the fitted dose curve at least 0.9, where 1 is the maximum;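 also: potency for inhibition seen as loss of fluorescent signal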). Put shortly: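 Chemicals first screened in duplicate at 10 uM against recombinant human enzyme produced in insect cells; confirmed actives then run as concentration series. Fluorogenic substrate turnover read by fluorescence after 1 h, normalised to acetonitrile.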

Assay [11] addresses human CYP2C9, CYP2C9 (gene 1559) (UniProt P11712). As to the kind of experiment: NVS_ADME_hCYP2C9: NovaScreen (NVS) CYP450-related Enzyme Activity (ADME) Assay for human CYP2C9 (AID 2283108; active = hit-call score of the fitted dose curve at least 0.9, where 1 is the maximum). Put shortly: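 Recombinant human CYP2C9 expressed in SF9 cells, fluorogenic substrate, fluorescence read 0.75 h after dosing. Chemicals first run in duplicate at 10 uM, with actives followed in concentration series; loss of signal versus acetonitrile baseline.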

Assay [12] has as its target Cytochrome P450 3A4 (Homo sapiens) (UniProt P08684). As to the kind of experiment: NVS_ADME_hCYP3A4: NovaScreen (NVS) CYP450-related Enzyme Activity (ADME) Assay for human CYP3A4 (AID 2283110; active = hit-call score of the fitted dose curve at least 0.9, where 1 is the maximum). A digest of the protocol:
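Cell-free recombinant enzyme expressed in insect cells; fluorescent substrate turnover read after 0.33 h, acetonitrile as negative control. Primary screen in duplicate at 10 uM, actives then tested in concentration series.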

Assay [13] concerns the target human CYP1A1, CYP1A1 (gene 1543) (UniProt P04798). The assay can be described thus: NVS_ADME_hCYP1A1: NovaScreen (NVS) CYP450-related Enzyme Activity (ADME) Assay for human CYP1A1 (AID 2283100; active = hit-call score of the fitted dose curve at least 0.9, where 1 is the maximum). Put shortly: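 Compounds first went through duplicate single-concentration testing at 10 uM against purified CYP1A1. Those passing a threshold such as 30% inhibition entered singleton dose-response, highest concentration 20 uM. Signal was fluorescence measured after 1 hour.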

Assay [14] deals with human CYP2J2, CYP2J2 (gene 1573) (UniProt P51589). As to the kind of experiment: NVS_ADME_hCYP2J2: NovaScreen (NVS) CYP450-related Enzyme Activity (ADME) Assay for human CYP2J2 (AID 2283106; active = hit-call score of the fitted dose curve at least 0.9, where 1 is the maximum). Put shortly: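 Cell-free assay of recombinant CYP2J2 with a fluorogenic substrate, read 1 h after dosing; loss of signal versus acetonitrile. Primary screen at 10 uM in duplicate, then concentration-response up to 20 uM for chemicals passing threshold (e.g., 30% inhibition).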

Assay [15] concerns the target human CYP2D6, CYP2D6 (gene 1565) (UniProt P10635). The assay can be described thus: NVS_ADME_hCYP2D6: NovaScreen (NVS) CYP450-related Enzyme Activity (ADME) Assay for human CYP2D6 (AID 2283107; active = hit-call score of the fitted dose curve at least 0.9, where 1 is the maximum). Put shortly: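 Compounds were first tested in duplicate at 10 uM against recombinant enzyme produced in insect cells, with substrate turnover measured by fluorescence after 1 hour. Decreased signal, referenced to acetonitrile vehicle, was taken as reduced enzyme activity. Active chemicals went on to concentration-response testing.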

Assay [16] addresses human CYP4F12, CYP4F12 (gene 66002) (UniProt Q9HCS2). As to the kind of experiment: NVS_ADME_hCYP4F12: NovaScreen (NVS) CYP450-related Enzyme Activity (ADME) Assay for human CYP4F12 (AID 2283111; active = hit-call score of the fitted dose curve at least 0.9, where 1 is the maximum). Put shortly: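 Cell-free fluorescence assay of recombinant human CYP4F12 activity on a specific substrate, read 0.5 h after dosing. Primary screen in duplicate at 10 uM, then concentration series for actives; loss of signal fitted against acetonitrile negative control.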

Several values for one entry are separate records, joined by “and”; a condition that tells them apart may be missing. Equal entries are not always repeated. Results filed as inconclusive are left out. Some compounds were tested as several samples or in several runs, with calls that do not always agree. Activity calls are given as the source filed them. The calls were made as follows, unless noted: active = hit-call score of the fitted dose curve at least 0.9, where 1 is the maximum; inactive = score below 0.9.

E-selectin (Homo sapiens), sequence (P16581 whole entry, looked up): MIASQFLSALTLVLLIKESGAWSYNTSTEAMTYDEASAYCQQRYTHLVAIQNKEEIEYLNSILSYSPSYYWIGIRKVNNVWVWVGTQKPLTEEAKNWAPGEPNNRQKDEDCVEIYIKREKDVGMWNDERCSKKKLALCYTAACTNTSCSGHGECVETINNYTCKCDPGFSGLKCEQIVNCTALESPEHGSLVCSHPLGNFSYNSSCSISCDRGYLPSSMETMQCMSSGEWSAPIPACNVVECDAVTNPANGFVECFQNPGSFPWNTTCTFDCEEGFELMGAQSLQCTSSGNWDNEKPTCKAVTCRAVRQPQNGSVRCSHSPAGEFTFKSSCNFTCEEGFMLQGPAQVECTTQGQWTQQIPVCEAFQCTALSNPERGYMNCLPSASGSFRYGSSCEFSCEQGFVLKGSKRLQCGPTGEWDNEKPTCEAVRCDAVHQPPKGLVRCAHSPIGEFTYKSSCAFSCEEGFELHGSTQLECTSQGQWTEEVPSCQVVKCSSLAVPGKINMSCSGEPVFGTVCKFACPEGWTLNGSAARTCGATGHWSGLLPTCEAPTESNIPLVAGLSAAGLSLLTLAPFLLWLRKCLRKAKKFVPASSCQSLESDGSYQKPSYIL
human CYP19A1, CYP19A1 (gene 1588), sequence (P11511 whole entry, looked up): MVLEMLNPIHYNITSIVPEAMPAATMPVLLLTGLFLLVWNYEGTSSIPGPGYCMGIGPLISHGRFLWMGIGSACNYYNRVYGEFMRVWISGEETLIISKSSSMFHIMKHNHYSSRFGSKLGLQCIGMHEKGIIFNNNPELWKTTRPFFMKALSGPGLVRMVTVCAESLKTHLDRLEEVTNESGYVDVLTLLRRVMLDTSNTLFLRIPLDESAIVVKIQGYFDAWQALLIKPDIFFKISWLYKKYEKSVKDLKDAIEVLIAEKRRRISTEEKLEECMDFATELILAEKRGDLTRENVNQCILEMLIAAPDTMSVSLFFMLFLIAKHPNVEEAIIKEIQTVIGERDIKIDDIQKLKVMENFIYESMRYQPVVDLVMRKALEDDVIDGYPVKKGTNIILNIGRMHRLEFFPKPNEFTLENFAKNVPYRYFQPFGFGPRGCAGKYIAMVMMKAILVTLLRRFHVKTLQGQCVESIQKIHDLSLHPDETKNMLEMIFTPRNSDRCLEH
Cytochrome P450 2C18 (Homo sapiens), sequence (P33260 whole entry, looked up): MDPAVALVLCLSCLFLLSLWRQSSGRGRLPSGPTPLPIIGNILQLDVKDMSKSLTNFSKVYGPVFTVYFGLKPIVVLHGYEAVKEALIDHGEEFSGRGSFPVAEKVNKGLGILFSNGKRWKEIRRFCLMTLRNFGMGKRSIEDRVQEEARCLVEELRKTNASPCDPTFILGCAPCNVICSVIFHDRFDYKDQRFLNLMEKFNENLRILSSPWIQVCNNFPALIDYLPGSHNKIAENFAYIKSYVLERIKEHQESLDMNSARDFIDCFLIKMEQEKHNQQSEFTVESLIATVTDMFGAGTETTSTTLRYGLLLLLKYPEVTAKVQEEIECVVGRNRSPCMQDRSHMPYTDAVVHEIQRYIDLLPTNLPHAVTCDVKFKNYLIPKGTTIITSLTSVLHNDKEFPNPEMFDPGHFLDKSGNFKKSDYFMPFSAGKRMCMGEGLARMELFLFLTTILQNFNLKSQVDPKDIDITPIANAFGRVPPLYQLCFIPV
human CYP2C9, CYP2C9 (gene 1559), sequence (P11712 whole entry, looked up): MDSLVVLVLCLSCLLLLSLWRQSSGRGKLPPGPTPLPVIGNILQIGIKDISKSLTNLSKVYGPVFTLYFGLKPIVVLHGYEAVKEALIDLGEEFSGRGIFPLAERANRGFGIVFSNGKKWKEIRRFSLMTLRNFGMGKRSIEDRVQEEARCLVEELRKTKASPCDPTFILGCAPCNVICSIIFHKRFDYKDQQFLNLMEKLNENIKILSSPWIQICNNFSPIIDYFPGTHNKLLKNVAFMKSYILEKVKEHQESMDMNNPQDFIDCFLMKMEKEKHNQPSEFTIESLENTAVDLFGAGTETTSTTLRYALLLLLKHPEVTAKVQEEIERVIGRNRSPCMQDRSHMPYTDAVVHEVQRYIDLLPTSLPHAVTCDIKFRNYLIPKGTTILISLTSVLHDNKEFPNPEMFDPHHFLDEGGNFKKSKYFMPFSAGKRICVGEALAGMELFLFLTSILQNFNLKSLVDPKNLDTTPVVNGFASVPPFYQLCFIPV
Cytochrome P450 3A4 (Homo sapiens), sequence (P08684 whole entry, looked up): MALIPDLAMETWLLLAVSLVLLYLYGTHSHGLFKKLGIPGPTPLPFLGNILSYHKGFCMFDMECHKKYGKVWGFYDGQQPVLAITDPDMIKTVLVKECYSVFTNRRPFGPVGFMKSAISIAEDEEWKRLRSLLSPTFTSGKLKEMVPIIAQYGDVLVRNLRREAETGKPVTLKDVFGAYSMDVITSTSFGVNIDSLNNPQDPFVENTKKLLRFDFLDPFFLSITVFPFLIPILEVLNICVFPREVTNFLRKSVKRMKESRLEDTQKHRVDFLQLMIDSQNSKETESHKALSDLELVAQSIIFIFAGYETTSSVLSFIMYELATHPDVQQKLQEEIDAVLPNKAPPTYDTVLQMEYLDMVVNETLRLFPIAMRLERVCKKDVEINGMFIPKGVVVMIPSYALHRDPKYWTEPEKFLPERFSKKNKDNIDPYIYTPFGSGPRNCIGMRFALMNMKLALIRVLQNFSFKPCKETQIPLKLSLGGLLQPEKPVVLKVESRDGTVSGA
human CYP4F12, CYP4F12 (gene 66002), sequence (Q9HCS2 whole entry, looked up): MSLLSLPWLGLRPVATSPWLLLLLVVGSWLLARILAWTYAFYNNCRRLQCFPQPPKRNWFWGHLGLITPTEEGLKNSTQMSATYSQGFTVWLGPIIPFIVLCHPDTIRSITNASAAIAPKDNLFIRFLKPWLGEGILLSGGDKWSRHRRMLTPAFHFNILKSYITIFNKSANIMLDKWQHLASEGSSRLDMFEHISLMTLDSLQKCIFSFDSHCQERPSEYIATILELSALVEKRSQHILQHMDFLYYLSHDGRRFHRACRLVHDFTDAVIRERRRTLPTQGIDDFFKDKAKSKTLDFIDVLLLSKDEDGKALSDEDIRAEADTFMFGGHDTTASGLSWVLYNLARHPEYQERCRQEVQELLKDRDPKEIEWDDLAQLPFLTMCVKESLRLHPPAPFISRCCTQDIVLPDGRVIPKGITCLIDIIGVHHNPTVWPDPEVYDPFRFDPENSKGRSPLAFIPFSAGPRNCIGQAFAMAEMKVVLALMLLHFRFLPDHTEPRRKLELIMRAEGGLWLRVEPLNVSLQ
human CYP2D6, CYP2D6 (gene 1565), sequence (P10635 whole entry, looked up): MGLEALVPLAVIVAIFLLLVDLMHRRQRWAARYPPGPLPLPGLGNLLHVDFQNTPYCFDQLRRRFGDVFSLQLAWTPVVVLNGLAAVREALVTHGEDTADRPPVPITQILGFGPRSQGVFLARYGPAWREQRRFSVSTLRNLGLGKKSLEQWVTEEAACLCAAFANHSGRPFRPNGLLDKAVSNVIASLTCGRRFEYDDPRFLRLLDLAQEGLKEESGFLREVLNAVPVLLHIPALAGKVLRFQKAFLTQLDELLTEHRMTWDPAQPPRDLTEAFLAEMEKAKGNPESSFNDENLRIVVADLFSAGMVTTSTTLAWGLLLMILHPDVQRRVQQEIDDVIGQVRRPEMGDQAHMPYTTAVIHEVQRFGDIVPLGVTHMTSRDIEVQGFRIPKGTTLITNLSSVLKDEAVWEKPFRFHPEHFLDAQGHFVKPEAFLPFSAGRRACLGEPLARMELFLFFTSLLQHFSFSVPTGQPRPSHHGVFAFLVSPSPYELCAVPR
human CYP1A1, CYP1A1 (gene 1543), sequence (P04798 whole entry, looked up): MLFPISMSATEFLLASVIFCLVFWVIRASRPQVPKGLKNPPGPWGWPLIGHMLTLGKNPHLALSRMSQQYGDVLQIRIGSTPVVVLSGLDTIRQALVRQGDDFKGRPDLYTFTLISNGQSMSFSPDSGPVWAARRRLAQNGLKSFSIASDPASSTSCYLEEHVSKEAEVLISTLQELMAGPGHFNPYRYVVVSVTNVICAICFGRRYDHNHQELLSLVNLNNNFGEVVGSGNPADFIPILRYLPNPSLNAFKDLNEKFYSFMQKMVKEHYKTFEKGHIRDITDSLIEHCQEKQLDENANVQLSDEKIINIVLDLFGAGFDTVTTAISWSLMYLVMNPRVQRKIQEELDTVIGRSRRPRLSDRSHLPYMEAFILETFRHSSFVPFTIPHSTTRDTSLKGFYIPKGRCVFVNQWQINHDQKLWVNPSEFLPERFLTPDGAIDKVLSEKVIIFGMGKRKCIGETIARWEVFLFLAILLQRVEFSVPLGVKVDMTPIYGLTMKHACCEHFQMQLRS
human CYP2J2, CYP2J2 (gene 1573), sequence (P51589 whole entry, looked up): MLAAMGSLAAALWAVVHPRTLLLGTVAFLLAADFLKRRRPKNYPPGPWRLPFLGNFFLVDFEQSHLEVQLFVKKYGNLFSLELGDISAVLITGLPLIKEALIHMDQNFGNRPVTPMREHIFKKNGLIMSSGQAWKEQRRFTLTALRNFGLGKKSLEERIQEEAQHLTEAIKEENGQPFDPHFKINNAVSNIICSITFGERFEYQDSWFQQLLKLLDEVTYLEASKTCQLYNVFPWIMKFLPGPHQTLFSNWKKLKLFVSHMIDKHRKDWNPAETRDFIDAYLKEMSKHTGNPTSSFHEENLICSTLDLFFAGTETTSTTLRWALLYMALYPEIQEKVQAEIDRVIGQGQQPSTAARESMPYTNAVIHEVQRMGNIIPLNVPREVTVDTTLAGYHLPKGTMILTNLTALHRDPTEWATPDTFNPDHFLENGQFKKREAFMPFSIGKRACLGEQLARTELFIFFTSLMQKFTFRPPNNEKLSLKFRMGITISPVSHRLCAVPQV

A word on the AC50: it is the midpoint of the concentration-response curve, whichever way the signal moves. Consider `CCOc1cc(Oc2ccc(C(F)(F)F)cc2Cl)ccc1[N+](=O)[O-]`, for which the result in assay [1], in assay [3] and in [4] was inactive. Also, the results for the AC50 in assay [2], in assay [5] and in [6] were 9.5 µM (active), 12.5 µM (active) and 18.5 µM (active), respectively.

On to `COC(=O)c1ccccc1C(=O)OC`, for which the result in assay [1], in assay [2], in assay [3], in [4], in assay [5] and in assay [6] was inactive.

Take `COP(N)(=O)SC` (stereo not drawn): the outcome in assay [1], in assay [2], in assay [3], in assay [4], in assay [5] and in assay [6] was inactive. Also, the outcome in assay [7] and in assay [8] was inactive.

On to `CCCCNC(=O)OCC#CI`, for which the concentration at half-maximal activity (AC50) in [1] was 29.2 µM (active) and 26.1 µM (active); in assay [2], 25 µM (active) and 22.7 µM (active); in assay [3] it was 35.1 µM (active) and 36.5 µM (active); in assay [4] it was 7.02 µM (active) and 7.09 µM (active); in assay [5], 22.1 µM (active) and 14.7 µM (active); in assay [6], 2.71 µM (active) and 2.68 µM (active). The concentration at half-maximal activity (AC50) in assay [7] was 28.6 µM (active); in assay [9] it was 2.41 µM (active) and 4.8 µM (active); in [10], 1.81 µM (active) and 2.46 µM (active).

In the case of `CO/C=C(/C(=O)OC)c1ccccc1Oc1cc(Oc2ccccc2C#N)ncn1`, the half-maximal activity concentration (AC50) in assay [1] is 26.6 µM (active) and 25.4 µM (active); in assay [2] it was 17.4 µM (active) [middle of 4 runs]; in [3], 34.9 µM (active) and 34.2 µM (active) and 30 µM (active); in assay [4] it was 6.9 µM (active) and 5.28 µM (active) and 13 µM (active); in assay [5], 12.5 µM (active) [middle of 4 runs]; in assay [6], 13.9 µM (active) [middle of 4 runs]. In addition, the AC50 in [9] was 5.5 µM (active). The result in [1], in assay [3], in assay [4], in [8], in assay [11] and in assay [12] was inactive.

With `CC(Oc1ccc(Cl)cc1Cl)C(=O)O` (stereo not drawn), the result in [1], in [2], in assay [3], in [4], in assay [5] and in assay [6] was inactive.

In the case of `CNC(=O)ON=CC(C)(C)SC`, the result in assay [1], in assay [2], in [3], in assay [4], in assay [5] and in assay [6] was inactive. For the same compound, the result in assay [7] was inactive.

For the compound `CS/C(C)=N/OC(=O)N(C)SN(C)C(=O)O/N=C(\C)SC`, the AC50 was 30.1 µM (active) in assay [1]; 31.4 µM (active) in [2]; 35.6 µM (active) in assay [3]; 8.27 µM (active) in [4]; 16 µM (active) in assay [5]; 5.3 µM (active) in assay [6]. Besides, the half-maximal activity concentration (AC50) was 28.4 µM (active) in assay [7]; 10 µM (active) in assay [13]; 2.79 µM (active) in [14]; 0.934 µM (active) in assay [15]; 5.64 µM (active) in [11]; 3.43 µM (active) in assay [10]. Also, the result in [16] was inactive.

The record behind these values is PubChem BioAssay (EPA / NIEHS).
